Experimental data taken from PubChem BioAssay.
Values joined by “and” are separate entries in the source; they are usually repeats but may differ in a detail not shown here. Equal values may be shown once. A structure can be active in one record and inactive in another. Active and inactive are the calls of the source.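 How the source made its calls, unless noted: active means thallium flux through the channel raised or lowered by more than 3 SD from vehicle-only wells, actives on both sides; inactive means the rest.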

Experiments:
[1] = Wnt pathway potentiators raising nuclear beta-catenin – imaging, WNT3A-conditioned medium, mouse C2C12, NPC library, primary screen (AID 1117326; in the data active means nuclear beta-catenin stimulation mostly above about 4.2%, no sharp cut-off; inactive means mostly below about 10%); conditions: stronger effect = higher value
[2] = stimulators of insulin release from INS-1E, primary screen, cell-based, 5 mM glucose, NPC library (AID 1117329;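 active means compound raises insulin release from rat beta cells at 5 mM glucose, no numeric limit stated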); conditions: rat INS-1E insulin secretion, at 10 µM, stronger effect = higher value
[3] = growth inhibition of GSK3B-pretreated HCT116 cells – cell-based, CellTiter-Glo, 0.2 to 20 µM (AID 1117336;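 active means compounds lowering colon cancer cell viability after pretreatment blocking the GSK3B kinase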); conditions: HCT116 viability after GSK3B inhibitor, at 20 µM, stronger effect = higher value
[4] = inhibition of endothelial tube formation, primary screen, imaging, VEGF stimulated, CD31 staining, tube area, NPC library (AID 1117340;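 active means compound that reduces growth-factor-driven endothelial tube area in a mixed cell culture, no cutoff stated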); conditions: VEGF-stimulated ADSC/ECFC co-culture, at 10 µM, stronger effect = higher value
[5] = GLP1 release stimulators, primary, NCI-H716, NPC library (AID 1117341;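 active means compound raises GLP1 secretion from the human gut endocrine cells, with no numeric limit stated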); conditions: NCI-H716 cells, at 10 µM, stronger effect = higher value
[6] = HCT116 colon cancer cell growth inhibition, primary screen, CellTiter-Glo luminescence, NPC library (AID 1117342;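 active means compounds that lower survival of HCT116 colon cancer cells in the luminescence readout, no numeric limit stated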); conditions: at 20 µM (top of the series)
[7] = reduced SW480 viability measured with CellTiter-Glo, NPC library, primary (AID 1117343;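 active means compounds that lower viability of the colon cancer cells in the luminescence readout, with no numeric limit stated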); conditions: CellTiter-Glo luminescence; at 20 µM (top of the series)
[8] = NPC library primary testing for decreased DLD-1 cell viability via CellTiter-Glo (AID 1117346;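 active means compounds that lower survival of DLD-1 colon cancer cells in the luminescence readout, no cutoff given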); conditions: DLD-1 viability, CellTiter-Glo luminescence; at 20 µM (top of the series)
[9] = molecular target: 6-phosphogluconate dehydrogenase, decarboxylating (Homo sapiens) (UniProt P52209); assay: inhibition of human phosphogluconate dehydrogenase – biochemical, recombinant enzyme, NADPH absorbance, primary screen (AID 1159550;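 active means at least 20% inhibition of 6-phosphogluconate dehydrogenase activity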); conditions: recombinant 6PGD, NADPH absorbance 341 nm; at 10 µM; stronger effect = higher value
[10] = EMT-state selective cytotoxicity in co-culture – imaging, PC-3E GFP, TEM4-18 mCherry, primary screen (AID 1345086;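 active means compounds killing one labelled cell type while sparing the other, by normalised counts and ratio limits, not self-fluorescent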;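 on all read-outs here: cells exposed to compound for 72 h before imaging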;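 on red/green cell ratio (normalised): normalised mesenchymal count divided by normalised epithelial count so high means epithelial killing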); conditions: PC-3E GFP / TEM4-18 mCherry co-culture, imaging cell counts, at 1 µM; for red/green cell ratio (normalised): actives lie on both sides, counts scaled to control wells, 1 = unselective
[11] = MELAS cybrid and Rieske KO viability enhancers – cell-based, MELAS cybrids, Rieske KO mouse fibroblasts, CellTiter-Glo, primary screen (AID 1508586;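 active means mean z-score across replicates of 1.96 or higher in either the MELAS or the Rieske mutant cell line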;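 further: z relative to plate mean and SD of compound and empty wells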); conditions: low glucose
[12] = molecular target: NAD(+) hydrolase SARM1 (Homo sapiens) (UniProt Q6SZW1); assay: blocking NAD cleavage by SARM1 SAM-TIR – cell lysate, NAD-Glo luminescence (AID 1508614;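 active means compound whose remaining NAD level is above about 45 nM, limit read from the data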); conditions: SAM-TIR HEK293T lysate NADase, at 1 µM, stronger effect = higher value
[13] = molecular target: Mitogen-activated protein kinase 7 (Homo sapiens) (UniProt Q13164); assay: Gal4-ERK5 driven luciferase induction – cell-based, HTS, primary screen (AID 1508626;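 active means luciferase signal above three times the same-plate solvent-only control wells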;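 further: luciferase driven by Gal4-ERK5 fusion binding five Gal4 sites before minimal TATA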); conditions: HeLa Gal4-ERK5 transactivation, 18 h, at 5 µM, stronger effect = higher value
F380Y = assay: BK channel mutant inhibitors and activators – cell-based, U2OS BacMam, thallium flux, beta subunits, selectivity assay, profiling panel (AID 1259406); conditions: U2OS BacMam BK variants, at 30 µM;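 further: initial slope of Thallos dye fluorescence rise after thallium is added; log ratio against the mean of 0.3% DMSO vehicle wells on the same plate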
F380Y/beta2Delta = assay: as above; conditions: U2OS BacMam BK variants, at 30 µM
[14] = molecular target: Calcium-activated potassium channel subunit alpha-1 (Homo sapiens) + Leucine-rich repeat-containing protein 26 (Homo sapiens) (UniProt Q12791+Q2I0M4); assay: as above; conditions: U2OS BacMam BK variants, F380Y/Slo1WT/gamma1, at 30 µM
R275C = assay: as above; conditions: U2OS BacMam BK variants, at 30 µM
R275C/beta1 = assay: as above; conditions: U2OS BacMam BK variants, at 30 µM
R275C/beta2Delta = assay: as above; conditions: U2OS BacMam BK variants, at 30 µM
[15] = viability loss with induced miR-34 in A549 – imaging, A549 dox-inducible miR-34, nuclei and caspase counts, primary screen (AID 1347080;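 active means compounds whose cell count with miR-34 switched on is under 0.7 times the count with it off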); conditions: A549 miR-34 inducible, Hoechst nuclei count, 48 h
[16] = measured here: epithelial PC-3E GFP cell survival
[17] = measured here: mesenchymal TEM4-18 mCherry cell survival
[18] = MELAS cybrid survival, CellTiter-Glo 48 h, stronger effect = higher value
[19] = Rieske KO mouse fibroblast survival, CellTiter-Glo 72 h
[20] = measured here: relative caspase fold change +Dox/-Dox

Calcium-activated potassium channel subunit alpha-1 (Homo sapiens) + Leucine-rich repeat-containing protein 26 (Homo sapiens), sequence (Q2I0M4 whole entry, looked up, one chain of several): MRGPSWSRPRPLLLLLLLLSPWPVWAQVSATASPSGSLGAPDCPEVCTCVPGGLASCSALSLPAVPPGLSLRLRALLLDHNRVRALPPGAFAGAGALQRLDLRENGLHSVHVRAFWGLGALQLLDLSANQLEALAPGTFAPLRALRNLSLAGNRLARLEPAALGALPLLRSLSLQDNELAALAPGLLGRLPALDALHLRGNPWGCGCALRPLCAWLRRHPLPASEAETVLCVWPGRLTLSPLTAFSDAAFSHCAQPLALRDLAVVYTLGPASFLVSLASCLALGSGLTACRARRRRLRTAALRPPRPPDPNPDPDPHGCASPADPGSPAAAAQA
6-phosphogluconate dehydrogenase, decarboxylating (Homo sapiens), sequence (P52209 whole entry, looked up): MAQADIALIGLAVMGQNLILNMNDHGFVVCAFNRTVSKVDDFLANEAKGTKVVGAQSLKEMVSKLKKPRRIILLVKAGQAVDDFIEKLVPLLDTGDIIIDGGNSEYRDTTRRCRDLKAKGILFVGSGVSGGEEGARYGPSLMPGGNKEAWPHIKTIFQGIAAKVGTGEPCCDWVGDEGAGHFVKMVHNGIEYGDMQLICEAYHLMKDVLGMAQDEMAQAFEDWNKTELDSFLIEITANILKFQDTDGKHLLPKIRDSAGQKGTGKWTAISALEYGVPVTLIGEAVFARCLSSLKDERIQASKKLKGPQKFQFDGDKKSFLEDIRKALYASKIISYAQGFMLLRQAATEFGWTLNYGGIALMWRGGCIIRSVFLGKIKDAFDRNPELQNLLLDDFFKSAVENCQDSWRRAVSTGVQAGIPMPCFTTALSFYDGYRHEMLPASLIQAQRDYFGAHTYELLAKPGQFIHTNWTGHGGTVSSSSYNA
NAD(+) hydrolase SARM1 (Homo sapiens), sequence (Q6SZW1 whole entry, looked up, the tested form may be a part): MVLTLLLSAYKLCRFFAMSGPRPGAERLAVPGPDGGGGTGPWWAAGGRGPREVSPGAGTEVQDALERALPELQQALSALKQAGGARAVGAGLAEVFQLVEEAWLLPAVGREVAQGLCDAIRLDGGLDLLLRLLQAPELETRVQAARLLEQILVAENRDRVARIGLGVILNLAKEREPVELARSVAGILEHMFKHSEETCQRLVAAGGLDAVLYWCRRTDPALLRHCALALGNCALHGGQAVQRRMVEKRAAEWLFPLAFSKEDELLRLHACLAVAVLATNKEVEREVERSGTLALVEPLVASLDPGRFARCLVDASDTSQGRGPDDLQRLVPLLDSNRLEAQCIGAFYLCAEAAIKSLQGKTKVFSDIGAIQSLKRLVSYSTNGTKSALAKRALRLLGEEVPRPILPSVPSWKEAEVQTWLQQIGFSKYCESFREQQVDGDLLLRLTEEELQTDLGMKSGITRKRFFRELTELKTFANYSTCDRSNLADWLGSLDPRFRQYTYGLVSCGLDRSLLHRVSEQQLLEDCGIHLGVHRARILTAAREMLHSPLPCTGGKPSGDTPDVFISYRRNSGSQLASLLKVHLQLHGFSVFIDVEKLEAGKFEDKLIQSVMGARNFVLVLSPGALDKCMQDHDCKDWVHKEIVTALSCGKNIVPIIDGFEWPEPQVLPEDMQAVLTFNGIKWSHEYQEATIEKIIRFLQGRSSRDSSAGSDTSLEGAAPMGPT
Mitogen-activated protein kinase 7 (Homo sapiens), sequence (Q13164 whole entry, looked up, the tested form may be a part): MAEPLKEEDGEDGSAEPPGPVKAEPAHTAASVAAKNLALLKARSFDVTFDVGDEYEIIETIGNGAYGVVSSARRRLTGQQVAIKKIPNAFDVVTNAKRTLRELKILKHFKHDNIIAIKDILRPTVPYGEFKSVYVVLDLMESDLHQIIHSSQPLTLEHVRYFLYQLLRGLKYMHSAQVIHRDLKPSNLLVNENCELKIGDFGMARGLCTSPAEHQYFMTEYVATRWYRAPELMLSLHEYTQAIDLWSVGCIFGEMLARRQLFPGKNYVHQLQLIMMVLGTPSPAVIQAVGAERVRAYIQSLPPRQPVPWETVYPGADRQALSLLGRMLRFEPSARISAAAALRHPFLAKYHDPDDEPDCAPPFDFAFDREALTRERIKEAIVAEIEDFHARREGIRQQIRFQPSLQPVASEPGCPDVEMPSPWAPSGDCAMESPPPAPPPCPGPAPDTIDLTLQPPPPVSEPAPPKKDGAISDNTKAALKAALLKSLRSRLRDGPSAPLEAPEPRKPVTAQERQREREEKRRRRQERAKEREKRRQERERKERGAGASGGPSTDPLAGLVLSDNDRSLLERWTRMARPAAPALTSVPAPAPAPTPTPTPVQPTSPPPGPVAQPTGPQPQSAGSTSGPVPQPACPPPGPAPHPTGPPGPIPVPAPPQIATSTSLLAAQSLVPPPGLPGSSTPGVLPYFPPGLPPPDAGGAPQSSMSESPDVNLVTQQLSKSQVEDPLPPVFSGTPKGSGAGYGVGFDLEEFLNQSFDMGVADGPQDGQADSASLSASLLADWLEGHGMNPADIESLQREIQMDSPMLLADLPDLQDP

OC(CCN1CCCCC1)(c1ccccc1)C1CCCCC1 (stereo unspecified)
7.5%: nuclear beta-catenin stimulation ([1]; stimulation, at 2 µM)
0.169: z-score [11, 19]
1: normalised cell number [10, 17]
active: viability decrease (inhibition) [7] 67.1% | log fold change Tl+ flux (R275C) -0.119
0.92: normalised cell number [10, 16]
inactive: nuclear beta-catenin stimulation ([1]; at 10 µM) -1.1% | insulin secretion stimulation [2] 12.4% | viability decrease [3] -59.3% | tube area decrease [4] 5% | GLP1 secretion stimulation [5] 3.3% | inhibition of viability [6] 34.2% | viability decrease (inhibition) [8] 18.6% | inhibition [9] 5.23% | red/green cell ratio (normalised) [10] 1.08 | z-score [11, 18] 0.423 | remaining NAD [12] 10 nM | luciferase signal [13] 56 AU | log fold change Tl+ flux (F380Y) 0.0654 | log fold change Tl+ flux (F380Y/beta2Delta) -0.0109 | log fold change Tl+ flux [14] -0.0285 | log fold change Tl+ flux (R275C/beta1) 0.105 | log fold change Tl+ flux (R275C/beta2Delta) -0.0882

CCCCC1=NC2(CCCC2)C(=O)N1Cc1ccc(-c2ccccc2-c2nn[nH]n2)cc1
7090 and 11900: cell count ([15]; measured here: total cells with miR-34 induction, stronger effect = lower value)
-0.504: z-score [11, 19]
active: log fold change Tl+ flux (R275C/beta1) 0.109 | log fold change Tl+ flux (R275C/beta2Delta) 0.104
1.18: normalised cell number [10, 17]
inactive: nuclear beta-catenin stimulation ([1]; at 10 µM) 1.9% | insulin secretion stimulation [2] 1.8% | viability decrease [3] -43% | tube area decrease [4] -17.7% | GLP1 secretion stimulation [5] -0.1% | inhibition of viability [6] -0.43% | viability decrease (inhibition) [7] -11.7% | viability decrease (inhibition) [8] -12.4% | inhibition [9] -3.55% | red/green cell ratio (normalised) [10] 1.43 | fold change ([15]; stronger effect = lower value, cell number ratio, induced over uninduced) 0.939 and 0.866 | z-score [11, 18] -0.829 | remaining NAD [12] 10 nM | luciferase signal [13] 56 AU | log fold change Tl+ flux (F380Y) 0.0685 | log fold change Tl+ flux (F380Y/beta2Delta) 0.0508 | log fold change Tl+ flux [14] -0.00804 | log fold change Tl+ flux (R275C) 0.00561
7550 and 13800: cell count ([15]; measured here: total cells without miR-34 induction)
0.1%: nuclear beta-catenin stimulation ([1]; stimulation, at 2 µM)
1.55 and 6.32: fold change [15, 20]
0.82: normalised cell number [10, 16]

CN(C)C(=O)Oc1ccc[n+](C)c1
0.0482 and -0.383: z-score [11, 19]
1.15: normalised cell number [10, 16]
10.5%: nuclear beta-catenin stimulation ([1]; stimulation, at 2 µM)
1.53: normalised cell number [10, 17]
inactive: nuclear beta-catenin stimulation ([1]; at 10 µM) 0.1% | insulin secretion stimulation [2] 0.95% | viability decrease [3] 10.7% | tube area decrease [4] -21.1% | GLP1 secretion stimulation [5] -3.2% | inhibition of viability [6] -1% | viability decrease (inhibition) [7] -8.3% | viability decrease (inhibition) [8] -12.1% | inhibition [9] -7.31% | red/green cell ratio (normalised) [10] 1.32 | z-score [11, 18] 0.178 and 0.175 | remaining NAD [12] 10 nM | luciferase signal [13] 48 AU | log fold change Tl+ flux (F380Y) -0.00126 | log fold change Tl+ flux (F380Y/beta2Delta) -0.0385 | log fold change Tl+ flux [14] 0.0382 | log fold change Tl+ flux (R275C) -0.0114 | log fold change Tl+ flux (R275C/beta1) -0.0401 | log fold change Tl+ flux (R275C/beta2Delta) 0.0292

c1ccc2c(c1)CCCC2C1=NCCN1 (stereo unspecified)
-0.1%: nuclear beta-catenin stimulation ([1]; stimulation, at 2 µM)
1.36: normalised cell number [10, 17]
inactive: nuclear beta-catenin stimulation ([1]; at 10 µM) 4.7% | insulin secretion stimulation [2] -0.4% | viability decrease [3] -30.2% | tube area decrease [4] -9.5% | GLP1 secretion stimulation [5] 0.9% | inhibition of viability [6] 0.6% | viability decrease (inhibition) [7] 11.2% | viability decrease (inhibition) [8] -6.9% | inhibition [9] 19.3% | red/green cell ratio (normalised) [10] 1.32 | z-score [11, 18] -0.281 and -0.833 | remaining NAD [12] 10 nM | luciferase signal [13] 44 AU | log fold change Tl+ flux (F380Y) -0.0277 | log fold change Tl+ flux (F380Y/beta2Delta) -0.0151 | log fold change Tl+ flux [14] 0.0123 | log fold change Tl+ flux (R275C) -0.00319 | log fold change Tl+ flux (R275C/beta1) -0.00185 | log fold change Tl+ flux (R275C/beta2Delta) -0.0361
-0.176 and -0.558: z-score [11, 19]
1.03: normalised cell number [10, 16]

O=C1NC(=O)C(c2ccccc2)(c2ccccc2)N1
inactive: nuclear beta-catenin stimulation ([1]; at 10 µM) 0.1% | insulin secretion stimulation [2] -0.3% | viability decrease [3] 7% | tube area decrease [4] -8.6% | GLP1 secretion stimulation [5] 3.3% | inhibition of viability [6] 0.15% | viability decrease (inhibition) [7] 45.8% | viability decrease (inhibition) [8] -0.3% | inhibition [9] 6.59% | red/green cell ratio (normalised) [10] 0.93 | remaining NAD [12] 10 nM | luciferase signal [13] 68 AU | log fold change Tl+ flux (F380Y) 0.0665 | log fold change Tl+ flux (F380Y/beta2Delta) -0.01 | log fold change Tl+ flux [14] -0.0118 | log fold change Tl+ flux (R275C) -0.00405 | log fold change Tl+ flux (R275C/beta1) -0.0211 | log fold change Tl+ flux (R275C/beta2Delta) 0.0126
-1.75 and 0.128: z-score [11, 19]
2.18 (active) and -0.393 (inactive): z-score [11, 18]
0.8%: nuclear beta-catenin stimulation ([1]; stimulation, at 2 µM)
0.99: normalised cell number [10, 17]
1.07: normalised cell number [10, 16]

CC(=O)CCCCn1c(=O)c2c(ncn2C)n(C)c1=O
1.37: normalised cell number [10, 17]
inactive: nuclear beta-catenin stimulation ([1]; at 10 µM) 0.1% | insulin secretion stimulation [2] -1.6% | viability decrease [3] 2.8% | tube area decrease [4] -8.3% | GLP1 secretion stimulation [5] 1.9% | inhibition of viability [6] -8.4% | viability decrease (inhibition) [8] 10.8% | inhibition [9] 4.74% | red/green cell ratio (normalised) [10] 1.09 | z-score [11, 18] 0.897 and 0.351 | remaining NAD [12] 10 nM | luciferase signal [13] 88 AU | log fold change Tl+ flux (F380Y) 0.00269 | log fold change Tl+ flux (F380Y/beta2Delta) -0.0305 | log fold change Tl+ flux [14] -0.00624 | log fold change Tl+ flux (R275C) -0.0458 | log fold change Tl+ flux (R275C/beta1) -0.0218 | log fold change Tl+ flux (R275C/beta2Delta) 0.00216
active: viability decrease (inhibition) [7] 52.4%
1.25: normalised cell number [10, 16]
-0.8%: nuclear beta-catenin stimulation ([1]; stimulation, at 2 µM)
0.0131 and -0.0411: z-score [11, 19]

CCOC(=O)[C@H](CCc1ccccc1)N[C@@H](C)C(=O)N1Cc2ccccc2C[C@H]1C(=O)O
0.3%: nuclear beta-catenin stimulation ([1]; stimulation, at 2 µM)
1.45 and 1.07 and 4.39: fold change [15, 20]
1.17: normalised cell number [10, 16]
-0.486 and -0.81: z-score [11, 19]
inactive: nuclear beta-catenin stimulation ([1]; at 10 µM) 2.5% | insulin secretion stimulation [2] 0.7% | viability decrease [3] -30.1% | tube area decrease [4] -10% | GLP1 secretion stimulation [5] 2.9% | inhibition of viability [6] 3.6% | viability decrease (inhibition) [7] 28.5% | viability decrease (inhibition) [8] 6% | inhibition [9] -10.1% | red/green cell ratio (normalised) [10] 0.95 | z-score [11, 18] 0.64 and 0.208 | remaining NAD [12] 10 nM | luciferase signal [13] 64 AU | log fold change Tl+ flux (F380Y) 0.032 | log fold change Tl+ flux (F380Y/beta2Delta) 0.0255 | log fold change Tl+ flux [14] 0.0143 | log fold change Tl+ flux (R275C) -0.00535 | log fold change Tl+ flux (R275C/beta1) 0.0226 | log fold change Tl+ flux (R275C/beta2Delta) 0.0266
1.12: normalised cell number [10, 17]
